Results published in PubChem BioAssay (NCATS).
Inconclusive results are not listed. A call without a number means that no potency is given here. Calls of active or inactive are those of the source. Calls follow the shape of the dose curve; as a rule, active = well fitted inhibition curve with a large enough effect; inconclusive = small, poorly fitted or top-dose-only effect; inactive = flat fitted curve, though single readings scatter.

Target: Calcium and integrin-binding protein 1 (Homo sapiens) (UniProt Q99828)
Sequence (Q99828 whole entry, looked up): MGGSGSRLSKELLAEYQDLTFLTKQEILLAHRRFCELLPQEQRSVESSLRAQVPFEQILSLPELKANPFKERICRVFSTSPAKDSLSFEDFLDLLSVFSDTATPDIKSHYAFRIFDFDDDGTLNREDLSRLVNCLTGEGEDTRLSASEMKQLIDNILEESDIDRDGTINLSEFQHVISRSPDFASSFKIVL
Test: Primary qHTS for Identification of Calcium Integrin Binding Protein 1 (CIB1) Competitor (AID 1508620)
Conditions: CIB1-GST / FITC-alphaIIb peptide fluorescence polarization; series mostly up to 114 µM
Procedure, shortened: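 CIB1-GST (1 uM final) and compound incubated 15 min at room temperature before adding FITC-alphaIIb peptide tracer (100 nM final). Competition for binding read by fluorescence polarization (ex 480, em 540) after another 15 min at room temperature.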
Potency is read from the fitted curve at half-maximal effect.

Row | Compound | Potency
1 | N#Cc1cccc(-c2csc(N3CCC(C(N)=O)CC3)n2)c1 | inactive
2 | CNc1oc(-c2cccc3c2OC(F)(F)O3)nc1C#N | inactive
3 | COc1ccc(C(=O)Nc2nc(-c3ccccc3)cs2)c(OC)c1 | inactive
4 | CN1CCN(c2ccc(NC(=O)c3cccs3)cn2)CC1 | inactive
5 | Clc1ccccc1-c1nc(NCc2ccc(-c3cccnc3)cc2)c2ccccc2n1 | inactive
6 | Cc1cc(C)n2ncc(C(=O)Nc3ccncc3)c2n1 | inactive
7 | Cc1ccnc(NCc2ccc(O)c3ncccc23)c1 | inactive
8 | Nc1ccc(C(=O)Nc2ccc(-c3nc4ccccc4[nH]3)cc2)cc1Cl | inactive
9 | Cc1cc2c(s1)c1cnn(Cc3cc(F)c(F)cc3F)c(=O)c1n2C | inactive
10 | Oc1ccc(CNc2ccc(C(F)(F)F)cc2Cl)c2cccnc12 | inactive
11 | Cc1ccc(NS(=O)(=O)c2ccc3c(c2)CC(=O)N3)cc1C | inactive
12 | Cc1cc(-c2nc(Nc3ccc(F)c(F)c3)c3ccccc3n2)ccn1 | inactive
13 | CC(C)N1CCc2c(sc(NC(=O)Cc3ccccc3)c2-c2nc3ccccc3s2)C1 | 28.2 µM (active)
14 | Cc1ccc(CNc2ncnc3ccc(-c4ccc5c(c4)OCO5)cc23)s1 | inactive
15 | Cn1cncc1CNc1ncnc2ccc(-c3ccc4c(c3)OCO4)cc12 | inactive
16 | Cc1ccc(NS(=O)(=O)c2cc3c(cc2Cl)NC(=O)CO3)cc1Cl | inactive
17 | COc1ccc(C2=Nn3c(nnc3-c3ccccc3O)SC2)c(OC)c1 | inactive
18 | Cc1cc2c(s1)c1cnn(Cc3c(F)ccc(F)c3Cl)c(=O)c1n2C | inactive
19 | COc1cccc(C2c3c(ncn(-c4ccncc4)c3=N)Oc3ccc4ccccc4c32)c1 (stereo not given) | inactive
20 | COC(=O)c1ccc2nc(NC3=NC(c4[nH]ncc4Cl)C4=C(CCCC4=O)N3)oc2c1 (stereo not given) | inactive

Row | Compound | Potency
21 | Cc1noc(C)c1-c1ccc2ncnc(NCc3ccc(-c4ccccc4)cc3)c2c1 | inactive
22 | O=c1c(Nc2ccc(Cl)c(Cl)c2)c(Nc2nnc(-c3ccncc3)s2)c1=O | inactive
23 | O=C1CCc2cc(S(=O)(=O)NCc3ccccc3)ccc2N1 | inactive
24 | CN1C(=O)CCc2cc(S(=O)(=O)Nc3ccc(Cl)c(Cl)c3)ccc21 | inactive
25 | CCOc1ccccc1-c1nnc2n1N=C(c1ccccc1OC)CS2 | inactive
26 | CCNC(=O)c1ccc(-c2ccc3ncnc(NCCc4cnc[nH]4)c3c2)o1 | inactive
27 | CCNC(=O)c1ccc(-c2ccc3ncnc(NCC(C)(C)C)c3c2)o1 | inactive
28 | O=[S+]([O-])(Nc1ccc2ccccc2c1)c1ccc(NCc2ccc(Cl)cc2O)cc1 | inactive
29 | Cc1ccccc1CSc1nc2ncc(Br)cc2[nH]1 | inactive
30 | O=S(=O)(Nc1cccc2cccnc12)c1ccccc1 | inactive
31 | Nc1c(-c2ccccc2)cc[nH]c1=O | inactive
32 | COc1ccc(C2=Nn3c(nnc3-c3ccccc3Cl)SC2)cc1OC1CCOC1 (stereo not given) | inactive
33 | O=C(Nc1ccc(N2CCOCC2)nc1)c1cccs1 | inactive
34 | O=C1c2ccccc2C(=O)N1c1ncccc1O | inactive
35 | COc1cccc(-c2ccc(CNc3ccc(N4CCN(C(=O)OC(C)(C)C)CC4)cc3)o2)c1 | inactive
36 | O=C(Nc1ccc(-c2cn[nH]c2)cc1)Nc1nnc(-c2ccncc2)s1 | inactive
37 | Cc1noc(C)c1-c1ccc2ncnc(NCc3ccc(Br)cc3)c2c1 | inactive
38 | FC(F)(F)c1cc(-c2ccc(CNc3nc(C4CCCC4)nc4ccccc34)cc2)ccn1 | inactive
39 | CC(C)CC(O)C(=O)Nc1cc(C(F)(F)F)ccc1Cl (stereo not given) | inactive
40 | COc1ccc(C2Nc3ccccc3C(=O)N2CCCN(C)C)cc1COc1c(C)cc(NC(C)=O)cc1C (stereo not given) | inactive
